The text below walks through data of PubChem BioAssay (NCATS).

Inconclusive results are not listed. Values without a mark were called inactive. Calls of active or inactive are those of the source. Calls follow the shape of the dose curve; as a rule, active = well fitted cell-killing curve with a large enough effect; inconclusive = small, poorly fitted or top-dose-only effect, or effect the other way; inactive = flat fitted curve, though single readings scatter. Where a SMILES comes first, the peptide text is derived from it. The star is where a group is joined. AFC = O=c1cc(C(F)(F)F)c2ccc(N*)cc2o1

Holding throughout (assay): Primary qHTS to identify gynecologic anti-cancer compounds using libraries of approved drugs and bioactive compounds (AID 1345084); also: nearly all actives have a fitted effect of over 55% in size
For one test, the system named is C33A. As to conditions: Gynecologic cancer cell panel viability, ATPlite luminescence, 48 h; series mostly up to 57.5 µM. In short, it runs like this:
(§1)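 Cells, 1,000 per well, plated 16 h, then exposed 48 h at 37 C to compounds. Viability by ATPlite luminescence after 15 min at room temperature.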

The subject of a further test is CAOV3. As to conditions: Gynecologic cancer cell panel viability, ATPlite luminescence, 48 h; series mostly up to 57.5 µM. In short, it runs like this:
as §1

For another test, the system named is CASKI. The conditions noted are these: Gynecologic cancer cell panel viability, ATPlite luminescence, 48 h; series mostly up to 57.5 µM. The essentials:
as §1

The test system of the next test is Es-2. As to conditions: Gynecologic cancer cell panel viability, ATPlite luminescence, 48 h; series mostly up to 57.5 µM. The essentials: as §1
A further test has as its system HeLa. As to conditions: Gynecologic cancer cell panel viability, ATPlite luminescence, 48 h; series mostly up to 57.5 µM. The essentials:
as §1

The next test deals with Hek293T. As to conditions: Gynecologic cancer cell panel viability, ATPlite luminescence, 48 h, control line for the selectivity index; series mostly up to 57.5 µM. The essentials: as §1
The next test has as its system JEG-3. As to conditions: Gynecologic cancer cell panel viability, ATPlite luminescence, 48 h; series mostly up to 57.5 µM. In short, it runs like this: as §1
In another test the test system is OV90. As to conditions: Gynecologic cancer cell panel viability, ATPlite luminescence, 48 h; series mostly up to 57.5 µM. In short, it runs like this:
as §1

A further test concerns PA-1. As to conditions: Gynecologic cancer cell panel viability, ATPlite luminescence, 48 h; series mostly up to 57.5 µM. In short, it runs like this: as §1
Another test has as its system SKOV3. As to conditions: Gynecologic cancer cell panel viability, ATPlite luminescence, 48 h; series mostly up to 57.5 µM. The essentials:
as §1

The test system of the next test is Tov-21-G. As to conditions: Gynecologic cancer cell panel viability, ATPlite luminescence, 48 h; series mostly up to 57.5 µM. The essentials:
as §1

For another test, the system named is Tov112D. As to conditions: Gynecologic cancer cell panel viability, ATPlite luminescence, 48 h; series mostly up to 57.5 µM. In short, it runs like this: as §1
% is scaled to controls: 0 for no effect and ±100 for the full control effect; potency is read from the fitted curve at half-maximal effect.

In the case of `Cc1nc2ccc(Oc3ccc(F)cc3)cc2c(=O)n1C[C@H]1CCCN(C(C)C)C1`, the Potency result in the test with C33A, with CAOV3, in the test on CASKI, in the test on Es-2, in the test on HeLa and in the test on Hek293T was “inactive” throughout. Further, the Potency entry in the test on JEG-3, with OV90, in the test with PA-1, in the test on SKOV3, in the test with Tov-21-G and with Tov112D was “inactive” each time.

Turning to `CC(C)CC(=O)O[C@@H]1OC=C(CO[C@@H]2O[C@H](CO)[C@@H](O)[C@H](O)[C@H]2O)[C@H]2[C@@H]3O[C@H]3[C@@](O)(CO)[C@@H]12`, the Potency result with C33A, in the test on CAOV3, in the test with CASKI, in the test on Es-2, in the test with HeLa and in the test on Hek293T was “inactive” each time. In addition, the Potency result in the test with JEG-3, with OV90, in the test with PA-1, with SKOV3, in the test on Tov-21-G and in the test with Tov112D was “inactive” each time.

On to `C[C@@H]1CCC/C=C/[C@H]2CC(=O)C[C@@H]2[C@@H](O)/C=C/C(=O)O1`, for which the Potency result in the test on C33A, in the test on CAOV3, in the test on CASKI, in the test with Es-2, in the test on HeLa and with Hek293T was “inactive” throughout. Moreover, the Potency entry with JEG-3, in the test on PA-1, in the test on SKOV3, with Tov-21-G and in the test with Tov112D was “inactive” each time. In addition, the Potency in the test on OV90 is 20 µM (active).

As for `CCOc1ccc(S(=O)(=O)n2c(C)nc3ccccc32)cc1`, the Potency entry in the test with C33A, in the test with CAOV3, in the test with CASKI, in the test on Es-2, with HeLa and with Hek293T was “inactive” each time. In addition, the Potency entry in the test on JEG-3, with OV90, with PA-1, in the test with SKOV3, in the test on Tov-21-G and in the test on Tov112D was “inactive” throughout.

Take `C/C1=C\CCC2=C[C@@H](OC2=O)c2c(C)coc2C1`: the Potency result in the test with C33A, in the test on CAOV3, with CASKI, with Es-2, with HeLa and with Hek293T was “inactive” each time. The Potency result with JEG-3, in the test on OV90, with PA-1, in the test on SKOV3, in the test on Tov-21-G and in the test on Tov112D was “inactive” each time.

Regarding `CC(=O)N[C@@H](Cc1c[nH]c2ccccc12)C(=O)N[C@@H](CCC(=O)O)C(=O)N[C@@H](Cc1cnc[nH]1)C(=O)N[C@@H](CC(=O)O)C(=O)Nc1ccc2c(C(F)(F)F)cc(=O)oc2c1` (Ac-WEHD-{AFC}), the Potency result in the test with C33A, in the test on CAOV3, in the test with CASKI, with Es-2, with HeLa and in the test on Hek293T was “inactive” in each case. The Potency result in the test on JEG-3, with OV90, with PA-1, with SKOV3, in the test with Tov-21-G and in the test on Tov112D was “inactive” each time.

Regarding `CC(C)C[C@H](CC(=O)NO)C(=O)N[C@H](C(=O)N[C@@H](C)C(=O)NCCN)C(C)(C)C`, the activity change, negative = cytotoxicity was 18.9% [at 11.6 µM] in the test on C33A; 17.3% [at 11.6 µM] with CAOV3; 5.02% [at 11.6 µM] with CASKI; 10.1% [at 11.6 µM] with Es-2; 11.1% [at 11.6 µM] with HeLa; 15.9% [at 11.6 µM] in the test on Hek293T. In addition, the activity change, negative = cytotoxicity with JEG-3 is 0.977% [at 11.6 µM]; with OV90, 19.6% [at 11.6 µM]; with PA-1, 8.02% [at 11.6 µM]; in the test on SKOV3 it was 0% [at 11.6 µM]; in the test with Tov-21-G, 7.8% [at 11.6 µM]; with Tov112D, -2.79% [at 11.6 µM].

For the compound `COc1cc2c3c(cc4ccccc4c3c1O)NC2=O`, the Potency result in the test with C33A, with CAOV3, in the test with CASKI, with Es-2, in the test on HeLa and with Hek293T was “inactive” throughout. The Potency result in the test on JEG-3, in the test with OV90, with PA-1, with SKOV3, in the test on Tov-21-G and in the test on Tov112D was “inactive” each time.

Turning to `CC(C(O)/C=C/C(C)(C)O)C1CCC2(C)C3C(=O)C=C4C(CCC(O)C4(C)C)C3(C)CCC12C` (stereo not given), the Potency result in the test with C33A, in the test with CAOV3, in the test on CASKI, in the test with Es-2, with HeLa and with Hek293T was “inactive” in each case. For the same compound, the Potency result in the test on JEG-3, in the test with OV90, in the test on PA-1, in the test with SKOV3, in the test with Tov-21-G and with Tov112D was “inactive” each time.

Take `COc1c2c(c(C)c3c1C(=O)OC3)O[C@@]1(C)CCC3(C(C)(C)O)OC(=O)CC[C@]3(C)[C@H]1C2` (stereo not given in full): the Potency result with C33A, in the test on CAOV3, in the test on CASKI, in the test with Es-2, in the test on HeLa and in the test on Hek293T was “inactive” each time. Also, the Potency result with JEG-3, with OV90, in the test with PA-1, with SKOV3, in the test on Tov-21-G and with Tov112D was “inactive” throughout.

For `O=[N+]([O-])c1cn2c(n1)OCC(OCc1ccc(OC(F)(F)F)cc1)C2` (stereo not given), the Potency result with C33A, with CAOV3, in the test with CASKI, with Es-2, with HeLa and in the test with Hek293T was “inactive” in each case. For the same compound, the Potency entry in the test on JEG-3, in the test with OV90, with PA-1, with SKOV3, in the test with Tov-21-G and in the test on Tov112D was “inactive” each time.

For the compound `CC1(C)CC[C@]2(C(=O)OC3OC(CO)C(O)C(O)C3O)CC[C@]3(C)C(=CCC4[C@@]5(C)CC[C@H](OC6OC(C(=O)O)C(O)C(OC7OC(CO)C(O)C(O)C7O)C6O)C(C)(C)C5CC[C@]43C)C2C1` (stereo not given in full), the activity change, negative = cytotoxicity was 0.815% [at 11.6 µM] with C33A; -9.9% [at 11.6 µM] in the test on CAOV3; 5.34% [at 11.6 µM] with CASKI; -1.41% [at 11.6 µM] with Es-2; 2% [at 11.6 µM] in the test with HeLa; 0.993% [at 11.6 µM] in the test with Hek293T. The activity change, negative = cytotoxicity in the test with JEG-3 is 1.51% [at 11.6 µM]; in the test on OV90 it was 9.69% [at 11.6 µM]; with PA-1, 4.28% [at 11.6 µM]; with SKOV3 it was -1.26% [at 11.6 µM]; in the test with Tov-21-G it was -2.48% [at 11.6 µM]; in the test with Tov112D, 6.25% [at 11.6 µM].

Regarding `C=C1OC2CC(C(=O)O)C=CC2NC1=O` (stereo not given), the Potency entry in the test with C33A, with CAOV3, in the test on CASKI, in the test on Es-2, in the test on HeLa and in the test with Hek293T was “inactive” in each case. Further, the Potency result in the test with JEG-3, with OV90, in the test on PA-1, in the test on SKOV3, in the test on Tov-21-G and in the test with Tov112D was “inactive” in each case.

`CC(C)=C/C=C\[C@H](C)[C@H]1CC[C@]2(C)C[C@@H]3C(C)=CC(=O)C3/C(CO)=C\C[C@@H]12` (stereo not given in full): the Potency result in the test with C33A, in the test with CAOV3, in the test on CASKI, with Es-2, with HeLa and in the test with Hek293T was “inactive” each time. Also, the Potency result with JEG-3, with OV90, with PA-1, in the test on SKOV3, with Tov-21-G and in the test with Tov112D was “inactive” throughout.

For `COc1cc(C)c(C(=O)Oc2cc(C)c(C(=O)Oc3cc(C)c(C(=O)NC(C)C(=O)O)c(O)c3)c(O[C@@H]3O[C@H](CO)[C@@H](O)[C@H](O)[C@H]3OC(C)=O)c2)c(OC)c1` (stereo not given in full), the Potency result in the test on C33A, in the test with CAOV3, with CASKI, in the test with Es-2, in the test on HeLa and with Hek293T was “inactive” each time. Further, the Potency result in the test on JEG-3, with OV90, in the test with PA-1, in the test with SKOV3, in the test on Tov-21-G and with Tov112D was “inactive” each time.
